Assay outcomes from PubChem BioAssay.
BCR signal inh: chronic active BCR signaling inhibition | ABC-DLBCL IkBa-CBG/CBR reporter, luminescence ratio, 4 h | Potency, µM (series often up to 46.1 µM), usual class: inhibitors | 0.05% of 340,000 active; active means well fitted inhibition curve with a large enough effect in the signal ratio, with a control signal flat, not every such curve was filed as active; inconclusive means small, poorly fitted or top-dose-only effect, or effect the other way, or a change in a side signal; the % refers to the signal ratio
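Compounds up to 46 uM were incubated four hours with TMD8 cells whose green CBG68 luciferase is fused to IkappaBalpha; red CBR luminescence normalised the signal, and concentration-effect curves were fitted to fusion, red and ratio data.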
IL1B secr inh: inflammasome signaling inhibition, IL-1 beta readout; THP-1 LPS/ATP IL-1B secretion, AlphaLISA, 16 h; active compounds read low; activity change, % at 57.5 µM; 4.7% of 360,000 active; in the data active means activity change below about -50%; inconclusive means mostly about -30% to -49%
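THP-1 cells pretreated 1 hr with compounds (up to 57.5 uM final), then stimulated with LPS (250 ng/mL final) plus ATP (1.25 mM final); secreted IL-1B measured by AlphaLISA after 16 hr, decreased signal indicating inhibition.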
MCF10A rerep: inducers of DNA re-replication in MCF 10A breast cells; MCF 10A DNA re-replication, Hoechst nuclear intensity, 48 h; Potency, µM (top dose mostly 46.1 µM), hits mostly activators; 2.9% of 350,000 active; AID 624296; further: nearly all actives have a fitted effect of over 50% in size
TDP1 cell noCPT: qHTS for Inhibitors of human tyrosyl-DNA phosphodiesterase 1 (TDP1): qHTS in cells in absence of CPT; DT40 Tdp1-/- hTDP1 cells, no CPT, ATP luminescence, 48 h; Potency, µM (titrated, usually from 46.2 µM), most hits filed as inhibitors; 15% of 420,000 active; AID 686978, 2013; further: nearly all actives have a fitted effect of over 55% in size
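Chicken DT40 Tdp1-/- cells stably complemented with human TDP1 were seeded at 400 cells/well with DMSO in place of 20 nM camptothecin. After compound pinning, cells grew at least 48 hr at 37 °C; viability read by CellTiter-Glo luminescence.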
TDP1 cell CPT: DT40-hTDP1 cell growth loss with CPT; Potency, µM (series often up to 46.2 µM), actives largely listed as inhibitors; chicken DT40 Tdp1-/-;hTDP1 cells + 20 nM CPT, ATP luminescence, 48 h; 12% of 420,000 active; further: nearly all actives have a fitted effect of over 55% in size
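Chicken DT40 Tdp1-/- cells stably complemented with human TDP1 were seeded at 400 cells/well in medium containing 20 nM camptothecin, exposed to pin-transferred compounds, and grown at 37 °C for at least 48 hr. Viability was read as ATP luminescence.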
SW480 rerep: induces DNA re-replication in SW480 colon adenocarcinoma cells; SW480 DNA re-replication, Hoechst DNA content imaging, 48 h; Potency, µM (series often up to 46.1 µM), usual class: activators; 1.8% of 340,000 active; AID 624297; further: nearly all actives have a fitted effect of over 55% in size
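SW480 cells exposed to compounds for 48 hr at 37 C, 5% CO2, then Hoechst-stained 40 min. Nuclear DNA content imaged by fluorescence scanning (405 nm excitation, 500-530 nm emission); re-replication scored as increased high-intensity nuclei.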
Hits are given with their value; i = inactive; ? = inconclusive; nt = no result given; [ ] = remark or other dose. Only some compounds are listed: those with a hit (about 19% of all), similar ones and a draw of the others. Unless noted, the call rests on the fitted dose curve; in most records, active means well fitted curve in the direction sought with a large enough effect; inconclusive means small, poorly fitted or top-dose-only effect, or another doubt; inactive means no such curve, though single readings can be large; an effect the other way counts as inactive or inconclusive.

SMILES	BCR signal inh	IL1B secr inh	MCF10A rerep	TDP1 cell noCPT	TDP1 cell CPT	SW480 rerep
CCN(CC)S(=O)(=O)c1cccc(C(=O)N[C@H](C(=O)Nc2nc3ccc(F)cc3s2)C(C)C)c1	?	i	?	15µM	16µM	?
OC(c1ccc(CN2CCCCC2)cc1)c1ncc(-c2ccccc2)[nH]1 (configuration not stated)	nt	i	nt	i	i	nt
Cc1ccsc1/C=C1/SC(N2CC(C)OC(C)C2)=NC1=O (configuration not stated)	i	i	i	21µM	?	?
COc1cccc(-c2nc(CS(=O)(=O)CC(=O)NCc3ccc(C)cc3)c(C)o2)c1	nt	nt	nt	?	23.1µM	nt
Fc1ccc(-c2nc3c4ccccc4ccn3c2Cc2cccc(Cl)c2)cc1	nt	i	nt	16.4µM	16.4µM	nt
CC(C)(C)C(=O)N1CCN(S(=O)(=O)c2ccc3c(c2)OCCCO3)CC1	i	i	i	18.4µM	?	i
COc1cc(/C=C/c2ccc3cccc(OC)c3n2)c(O)c([N+](=O)[O-])c1	?	?	i	i	i	i
COc1ccc(CCN2C(=O)CS/C2=N\NC(=O)c2ccc(C(C)(C)C)cc2)cc1OC	i	i	i	15µM	?	i
CC(=O)Nc1nnc(COc2ccccc2)s1	?	i	i	i	i	18µM
CCC(=O)N1CCN(c2ccnc3cc(Cl)ccc23)CC1	i	i	i	?	?	i
CC1=NN(c2ccccc2)C(=O)C1c1ccccc1 (configuration not stated)	i	i	i	i	i	i
O=C(CCc1ccccc1)Nc1ccc(F)c([N+](=O)[O-])c1	i	-94	i	i	i	i
O=C(CCCSc1nc2ccccc2[nH]1)N1CCN(c2ccc([N+](=O)[O-])cc2)CC1	i	i	i	8.2µM	10µM	i
CC(OC(=O)CC1CC2CCC1C2)C(=O)Nc1cccc(S(=O)(=O)N2CCOCC2)c1 (configuration not stated)	i	i	i	i	i	i
Cc1ccc(C)c(S(=O)(=O)N2CCN(C(=O)CNC(=O)c3ccc4ccccc4c3)CC2)c1	i	i	?	16.4µM	?	?
COc1ccc(-c2cc(-c3cc(C)ccc3O)[nH]n2)cc1	?	?	18µM	?	?	?
NNC(=O)c1ccc(COc2cccc3ccccc23)o1	?	i	i	?	?	i
O=C(CC1CS(=O)(=O)CC1CC(=O)Nc1ccc2c(c1)OCCO2)Nc1ccc2c(c1)OCCO2 (configuration not stated)	i	i	i	i	i	i
C[C@H](CO)N1C[C@H](C)[C@@H](CN(C)S(=O)(=O)c2cccs2)Oc2c(NC(=O)CCC(F)(F)F)cccc2C1=O	i	i	i	i	i	i[9.22 µM]
Cc1c(C(=O)NC2CCOC2)oc2c(F)cccc12 (configuration not stated)	?	i	i	i	i	i
O=[N+]([O-])c1ccc2c(c1)c(-c1ccccc1)nc1nncn12	?	i	i	7.3µM	i	i
COC(=O)CNC(=O)c1ccc(F)cc1	i	i	i	i	i	i[9.22 µM]
COc1ccc(C2(CNC(=O)c3ccc(OC)c([N+](=O)[O-])c3)CCCCC2)cc1OC	i	i	i	21µM	?	i
CC1(C(=O)O)CCN1C(=O)c1ccccc1F (configuration not stated)	nt	i	nt	i	i	nt
CCCN1C(=O)/C(=C/C=C2\N(CC)c3ccccc3C2(C)C)SC1=S	i	i	?	13µM	?	i
SMILES	BCR signal inh	IL1B secr inh	MCF10A rerep	TDP1 cell noCPT	TDP1 cell CPT	SW480 rerep
C/C(=N/NC(=O)c1ccc(-c2ccccc2)cc1)c1cc(O)cc(O)c1	i	?	i	16µM	21µM	i
Cc1ccc(CNC(=O)C2(S(=O)(=O)c3ccccc3)CC=CC2)cc1	i	i	i	i	i	i
Cc1noc(C)c1-c1cncnc1NCc1cccnc1	nt	nt	nt	i	i	nt
CCCn1nnnc1NCc1ccccc1Cl	i	i	i	i	i	i
Cc1ccc(S(=O)(=O)N2CCN(C(=O)Cc3c(F)cccc3Cl)CC2)cc1	i	i	i	i	i	i
CO/N=C/C(C#N)=C/c1cc(C(=O)c2ccccc2)cn1C	i	i	i	21µM	i	i
O=C(CCSCc1cccc(F)c1)NCc1ccc(F)cc1	i	i	?	18µM	?	?
COc1cc(/C=C(/C#N)c2ccc(F)cc2)ccc1Oc1ccc([N+](=O)[O-])cn1	i	-54	?	3.7µM	2.9µM	i
